Assay results published in PubChem BioAssay (NCATS).
Several values for one entry are separate records, joined by “and”; a condition that tells them apart may be missing. Equal entries are not always repeated. Values without a mark were called inactive. Unless noted, the call rests on the fitted dose curve; in most records, active means well fitted curve in the direction sought with a large enough effect; inconclusive means small, poorly fitted or top-dose-only effect, or another doubt; inactive means no such curve, though single readings can be large; an effect the other way counts as inactive or inconclusive. Results filed as inconclusive are left out.

System: not listed separately
Test: qHTS Assay for Identification of Small Molecule Agonists for Hypoxia Response Element Signaling Pathway (AID 914; active means well fitted activation curve with a large enough effect in the signal ratio, with a control signal flat, not every such curve was filed as active; the % refers to the signal ratio; further: % of control where 0% means no effect)
Conditions: ME-180 (cervical carcinoma) HRE-bla reporter, beta-lactamase ratio, CoCl2, 17 h; stronger effect = higher value
In short: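 HRE-bla ME-180 cells with beta-lactamase reporter under hypoxia response element, compounds with EC50 CoCl2 for 17 hours at 37 C. CCF4 substrate, 460nm/530nm emission ratio gave %Activity; AC50 from titration series.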

| Structure (SMILES) | activation |
| --- | --- |
| C#CCCCO/N=C1/C[C@@H](O)[C@@H](O)[C@@H]2[C@@H]3C(=O)N(c4cccc(Oc5ccccc5)c4)C(=O)[C@H]3CC[C@@H]12 | -6.82% |
| COc1ccc(COC(=O)N/N=C2/C[C@@H](O)[C@@H](O)[C@@H]3[C@@H]4C(=O)N(Cc5ccc6c(c5)OCO6)C(=O)[C@H]4CC[C@@H]23)cc1 | 0.811% |
| O=C(N/N=C1/C[C@@H](O)[C@@H](O)[C@@H]2[C@@H]3C(=O)N(c4cccc(Oc5ccccc5)c4)C(=O)[C@H]3CC[C@@H]12)OCc1ccccc1 | -0.0366% |
| COc1ccc(COC(=O)N/N=C2/C[C@@H](O)[C@@H](O)[C@@H]3[C@@H]4C(=O)N(Cc5ccc6c(c5)OCO6)C(=O)[C@H]4CC[C@H]23)cc1 | -9.34% |
| CSCC[C@@H]1NC(=O)C/C=C\[C@@H](C)COC(=O)[C@@H](C)COC1=O | -8.61% |
| CSCC[C@@H]1NC(=O)C/C=C\[C@@H](C)COC(=O)[C@H](C)COC1=O | 5.76% |
| C/C(CCN1CCCc2nc(C)c(C)cc21)=N\O[C@@H](C)c1cn([C@@H]2COC[C@@H]2O)nn1 | 8.15% |
| CC(C)C(=O)N[C@H]1CCCN1C(=O)/C=C\c1ccccc1 | 4.87% |
| CC(C)[C@@H](OCc1ccccc1)[C@H](C)/C=N\OC[C@@H](O)[C@@H]1O[C@@H]2OC(C)(C)O[C@@H]2[C@H]1O | 7% |
| CC(C)CO/N=C1/C[C@@H](O)[C@@H](O)[C@@H]2[C@@H]3C(=O)N(C4CCCCC4)C(=O)[C@H]3CC[C@H]12 | -3.43% |
| Cc1cc2c(nc1C)CCCCN2C[C@H](O)CN1CCCc2nc(-c3ccc(Br)cc3)ccc21 | -0.373% |
| C[C@H](c1ccccc1)N1C(=O)[C@H]2[C@@H]3[C@H](O)[C@H](O)CC(=O)[C@H]3CC[C@H]2C1=O | 0.807% |
| CCN1C(=O)[C@H]2[C@H]3[C@H](O)[C@H](O)C/C(=N/OCc4ccccc4)[C@H]3CC[C@@H]2C1=O | 7.18% |
| CC(C)[C@@H](OCc1ccccc1)[C@H](C)/C=N\OC[C@@H](C)[C@H](OCc1ccccc1)C(C)C | -1.89% |
| CCN1C(=O)[C@H]2[C@@H]3[C@H](O)[C@H](O)CC(=O)[C@H]3CC[C@H]2C1=O | -3.64% and -8.67% |
| CO[C@H]1COC(=O)[C@@H](C)COC(=O)[C@H](C)NC(=O)C/C=C\[C@H]1C | -4.15% |
| CO[C@H]1COC(=O)[C@H](C)COC(=O)[C@H](C)NC(=O)C/C=C\[C@H]1C | 5.98% |
| Cc1ccc2nc3nc4ccc[nH]c4cc3c2c1 | -21.2% |

System: not listed separately
Test: Confirmation and Secondary Assay for Modulators of Hemoglobin Beta Chain Splicing at IVS2 705 locus (AID 930);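 further: HeLa cells stably expressing the EGFP-705 splicing reporter; GFP fluorescence per well restored by corrected splicing of the IVS2-705 intron in EGFP; % of control where 0% means no effect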
Conditions: HeLa EGFP-705 splicing reporter, GFP fluorescence, 48 h; series mostly up to 46.1 µM; activation: at the top concentration
In short: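 HeLa cells stably carrying EGFP interrupted by mutant beta-globin intron 2 (IVS2-705) treated 2 days at 37C with compound; 500 nM antisense PNA as control. Correct splicing read as total peak GFP intensity per well by laser-scanning cytometry.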

| Structure (SMILES) | activation [%] |
| --- | --- |
| CC1(C)C(=O)C=C[C@]2(C)C1CC(=O)[C@]1(C)C2CC[C@@]2(C)C(c3ccoc3)OC(=O)C3O[C@@]321 (stereo not given in full) | 0.349 |
| CC(=O)N1CCN(c2ccc(OCC3CO[C@@](Cn4ccnc4)(c4ccc(Cl)cc4Cl)O3)cc2)CC1 (stereo not given in full) | -0.512 |
| NC(N)=Nc1nc(CSCC/C(N)=N\S(N)(=O)=O)cs1 | 0.979 |
| CCOC(=O)C1=C[C@@]2(CC)CCCN3CCc4c(n1c1ccccc41)C32 (stereo not given in full) | 3.59 |
| COc1cc2c(cc1OC)C1C(=O)c3c(O)cc4c(c3OC1CO2)C=CC(C)(C)O4 (stereo not given) | -0.0883 |
| CN1C[C@H](C(=O)N[C@@]2(C)O[C@@]3(O)C4CCCN4C(=O)C(Cc4ccccc4)N3C2=O)C[C@H]2c3cccc4[nH]cc(c34)C[C@H]21 (stereo not given in full) | 0.876 |
| CC(=O)OC1CCC2(C)C3=C(CCC2C1(C)C)[C@@]1(C)CCC(C(C)CCC=C(C)C)[C@@]1(C)CC3 (stereo not given in full) | -1.81 |

Target: Alpha-galactosidase A (Homo sapiens) (UniProt P06280)
Sequence (P06280 whole entry, looked up): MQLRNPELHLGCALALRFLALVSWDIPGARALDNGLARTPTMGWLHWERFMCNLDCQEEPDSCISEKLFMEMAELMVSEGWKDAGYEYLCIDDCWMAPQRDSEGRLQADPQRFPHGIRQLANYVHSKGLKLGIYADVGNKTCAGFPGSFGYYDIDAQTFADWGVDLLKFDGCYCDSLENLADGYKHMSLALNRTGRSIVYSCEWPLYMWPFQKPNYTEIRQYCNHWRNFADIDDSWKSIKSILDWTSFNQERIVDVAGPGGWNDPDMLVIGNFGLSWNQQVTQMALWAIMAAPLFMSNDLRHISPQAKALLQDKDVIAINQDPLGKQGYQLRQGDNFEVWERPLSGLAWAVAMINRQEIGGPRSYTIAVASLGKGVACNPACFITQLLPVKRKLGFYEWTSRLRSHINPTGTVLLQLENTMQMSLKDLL
Test: Counterscreen for Glucocerebrosidase Inhibitors: qHTS Assay for Human alpha-Galactosidase at pH 4.5 (AID 992); further: 0% is about no effect
Conditions: purified enzyme, fluorogenic substrate; series mostly up to 76.9 µM; activity change, negative = inhibition: at the top concentration
In short: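 Quantitative HTS: compounds tested from 0.7 nM up to 77 uM against 2 nM enzyme with 80 uM 4-MU alpha-D-galactopyranoside. The 20 min room-temperature reaction is stopped with 1M NaOH/1M glycine, pH 10.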

| Structure (SMILES) | activity change, negative = inhibition [%] |
| --- | --- |
| Cc1cc(N2CCOCC2)nc2ccc(NC(=O)C3CCCCC3)cc12 | -18 |
| CCCCCCCCCN1C[C@H](O)[C@@H](O)[C@H](O)[C@H]1CO | 10 |
| COc1ccc(Cl)cc1Nc1nc(NCCO)nc(N2CCCC2)n1 | 1.33 |
| CCc1nnc(NC(=O)c2ccc(NS(=O)(=O)c3ccccc3)cc2)s1 | 4.33 |
| CC(C)(C)Oc1ccccc1Nc1nc(NCCO)nc(N2CCCC2)n1 | -3 |

Target: alpha-glucosidase (Oryza sativa, rice) (UniProt Q653V4)
Test: Counterscreen for Glucocerebrosidase Inhibitors: qHTS Assay for Rice alpha-Glucosidase at pH 5.0 (AID 997);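 further: 0% = full activity with enzyme and -100% = basal without enzyme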
Conditions: rice alpha-glucosidase enzyme activity; series mostly up to 76.9 µM; activity change, negative = inhibition: at the top concentration
Source text: NIH Chemical Genomics Center [NCGC]
NIH Molecular Libraries Screening Centers Network [MLSCN]
PI Name: Zheng, Wei [NIH]
Alpha-glucosidase is responsible for hydrolysis of terminal, non-reducing 1,4-linked alpha-D-glucose residues with release of alpha-D-glucose. It is a lysosomal hydrolase that is required for the degradation of a small percentage (1-3%) of cellular glycogen in human. Deficiency of this enzyme results in glycogen-storage disease type II (GSDII), also referred to as Pompe disease, an autosomal recessive disorder. Structurally normal glycogen is accumulated in lysosomes and cytoplasm in affected patients, primarily in muscle tissues. Excessive glycogen storage within lysosomes may interrupt normal functioning of other organelles and leads to cellular injury. In turn, this leads to enlargement and dysfunction of the entire organ involved (eg, cardiomyopathy and muscle weakness).
It has reported that the improper folding and trafficking of alpha-glucosidase resulted from the genetic mutations may account for a significant number of Prope patients. […] We optimized this alpha-glucosidase assay in 1536-well plate format for identifying the novel small molecule inhibitors with the structures other than the sugar analogs in order to develop the new pharmacological chaperones.
NCGC Assay Protocol Summary:
This is a fluorogenic enzyme assay with 4-methylumbelliferyl-alpha-D-pyranoside as the substrate and rice alpha-glucosidase as the enzyme preparation. Upon the hydrolysis of this fluorogenic substrate, the resulting product, 1. 4-methyllumbelliferone, can be excited at 365 nm and emits at 440 nm which can be detected by a standard fluorescence plate reader. Data were normalized to the controls for basal activity (without enzyme) and 100% activity (with enzyme). In the AC50 values were determined from concentration-response data modeled with the standard Hill equation.
Assay buffer: 50 mM citric acid, 0.005% Tween-20, pH 5.0. (pH 5.0 is an optimal condition for this enzyme assay)
1536-well assay protocol for the human alpha-glucosidase:
(1) Add 2 ul/well of enzyme (4 nM final)
(2) Add 23 nL compounds in DMSO solution. The final titration was 0.7 nM to 77 uM.
(3) Add 1 ul of substrate (400 uM final)
(4) Incubate at room temperature for 20 min.
(5) Add 2 ul stop solution (1M NaOH and 1M Glycine mixture, pH 10)
(6) Detect the assay plate in a ViewLux plate reader (PerkinElmer) with Ex=365 nm and Em=440nm.
Keywords: Alpha-glucosidase, Prope Disease, pharmacological chaperone, chaperone therapy, high throughput screening, alpha-glucosidase inhibitor, MLSMR, MLSCN, NIH Roadmap, qHTS and NCGC

| Structure (SMILES) | activity change, negative = inhibition [%] |
| --- | --- |
| Cc1cc(N2CCOCC2)nc2ccc(NC(=O)C3CCCCC3)cc12 | 22.3 |
| CCCCCCCCCN1C[C@H](O)[C@@H](O)[C@H](O)[C@H]1CO | -99.3 |
| COc1ccc(Cl)cc1Nc1nc(NCCO)nc(N2CCCC2)n1 | -9.33 |
| CCc1nnc(NC(=O)c2ccc(NS(=O)(=O)c3ccccc3)cc2)s1 | -12 |
| CC(C)(C)Oc1ccccc1Nc1nc(NCCO)nc(N2CCCC2)n1 | -2.5 |
